# According to PubChem BioAssay AID720513 (Broad Institute, 2013):
# The whole screen tested about 2,100 compounds, of which about 480 (23%) were called active. Another 5% or so got no clear call; they are omitted. These entries were drawn from the full list. Potency and affinity values are given separately. Values without a mark were called inactive.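 The calls were made as follows: active = fitted curve reaches 40% activation at or below the top valid concentration, in every replicate test; inconclusive = replicate tests disagree on the call; inactive = the rest, including activity in the opposite direction.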
# Experiment: activators raising PGC1a acetylation in cells, dose response, cell-based, cherry-picked samples, set 6 (AID 720513);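 also: cells made to overexpress flag tagged PGC1a plus GCN5 acetyltransferase by viral infection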
# Details: U2OS PGC1a acetylation AlphaLISA, overnight, 0 = neutral, -100 = inhibitor control; series mostly up to 19.5 µM; activation (acetylation increase): at the top concentration
row,SMILES,activation (acetylation increase)
1,O=C(Cc1cccnc1)N1CC(=O)N2[C@H](CO)[C@@H](c3ccc(C#CC4CCCCC4)cc3)[C@H]2C1,-1.38%
2,CCN(CC)C1CC(=O)N(c2ccc(Br)cc2)C1=O (stereo not drawn),21%
3,COC(=O)c1cc(C(=O)N2CCN(c3cccc(Cl)c3)CC2)cc([N+](=O)[O-])c1,-24.1%
4,COc1cccc(NC(=O)N2CCN(c3cccc(C)c3)C(C)C2)c1 (stereo not drawn),32.5%
5,O=C(c1cc([N+](=O)[O-])ccc1N1CCCC1)N1CCCC1,22.3%
6,COC(=O)[C@]1(Cc2ccccc2)N=C(c2ccc(OCCCO)cc2)O[C@@H]1c1ccccc1,24.2%
7,O=C(c1cccc(Cl)c1)N1CCN(c2ccc(N3CCOCC3)nn2)CC1,-16.9%
8,CCN1C(C#N)=C(C#N)N=C(C)CC1(C)C,-8.91%
9,CC1(C(=O)Nc2cccc(C#N)c2)CCN1C(=O)CCc1ccccc1 (stereo not drawn),27.8%
10,COc1cc(CN2C[C@@H]3N[C@H](C2)C3c2ccc(/C=C/c3ccccc3)cc2)cc(OC)c1 (stereo partly drawn),-94.1% [at 21 µM]
11,O=C1C=CCCN1S(=O)(=O)/C=C/c1ccccc1,-81.8%
12,CO[C@H]1CN(C)C(=O)c2ccc(NC(=O)Nc3ccccc3F)cc2OC[C@@H](C)NC[C@@H]1C,-2.58%
13,CC(=O)N(C1=C(N2CCOCC2)C(=O)c2ccccc2C1=O)c1ccc(C(=O)O)cc1,-16%
14,N#Cc1ccsc1NC(=O)CSc1nnc(NC2CC2)s1,1.26%
15,Cc1cc(C)c(C#N)c(SCC(=O)Nc2nnc(-c3ccccc3)s2)n1,12.3%
16,Cc1ccc2nc(C)cc(OCC(=O)O)c2c1,-0.665%
17,C[C@@H]1CN([C@H](C)CO)C(=O)c2cc(C#CC3CC3)cnc2O[C@H]1CN(C)C(=O)Nc1ccc(F)cc1,3.17%
18,Cc1[nH]c2ccc(C(C)C)cc2c1CC(=O)O,15.9%
19,O=C(Nc1ccc(CN2CCOCC2)cc1)c1ccc(F)cc1,8.79%
20,COc1ccc2c(c1)c1nc3ccccc3nc1n2CC(=O)OC(C)C,9.95%
21,CC(C)(C)c1ccc(OCCSc2nc3ccccc3n2CC(=O)O)cc1,6.13%
22,CC(C)(C)c1ccc(C(=O)NCCN2CCOCC2)cc1,12.6%
23,N=c1n(Cc2ccccc2)c2ccccc2n1CC(O)COc1ccc(Cl)cc1Cl (stereo not drawn),-106%
24,Cc1nnc(SCC(=O)N2CCC(c3noc4ccc(F)cc34)CC2)s1,-9.01%
25,CS(=O)c1nc(-c2ccc(Br)cc2)cc(-c2ccccc2)c1C#N (stereo not drawn),-102%
26,CN(C)CCCNc1cc(-c2ccccc2)nc2cc(-c3cccc(F)c3)nn12,9.3% [at 10 µM]

row,SMILES,activation (acetylation increase)
1,C=CCn1c(C)cc(C(=O)Cn2ncc(Cl)c(Cl)c2=O)c1C,-99%
2,Cc1cc(C)c(S(=O)(=O)NCC2CCC(C(=O)NCc3ccc4c(c3)OCO4)CC2)c(C)c1 (stereo not drawn),35.8%
3,Cc1noc(C)c1S(=O)(=O)Nc1ccc2c(c1)C(=O)N([C@H](C)CO)C[C@@H](C)[C@H](CN(C)Cc1ccc(C(F)(F)F)cc1)O2,6.91% [at 21 µM]
4,O=c1oc(-c2ccccc2)nc2sc3c(c12)CCC3,13.4%
5,CCOC(=O)c1c(C)n(C)c2cc(Br)c(O)c(O)c12,-26.6%
6,CCOC(=O)c1c2c(n(C)c1C)C(=O)C(=O)c1ccc(Br)cc1-2,-64%
7,O=C(Nc1ccc2c(c1)OCO2)N[C@H]1CC[C@H](CCNC(=O)C2CCC2)O[C@@H]1CO,20%
8,CCOC(=O)c1c(NC(=O)/C=C/C(=O)O)sc(C)c1-c1ccc(C(C)(C)C)cc1,-36.6%
9,CCOC(=O)c1c(NC(=O)c2c(Br)cnn2CC)sc(C)c1C,24.3%
10,CN1CCc2c(sc3c2c(NCc2ccco2)nc2nnnn23)C1,25.8%
11,O=C(Cc1cccc(NC(=O)C2CCCN(C(=O)c3ccccc3)C2)c1)Nc1cccc(C(=O)N2CCOCC2)c1 (stereo not drawn),9.98%
12,CCn1cnc2cc(NCc3ccc(N(C)C)cc3)ccc21,24.6%
13,O=C(Cc1cccc(NC(=O)C2CCN(C(=O)c3ccccc3)CC2)c1)Nc1cccc(C(=O)N2CCCCC2)c1,2.11%
14,COc1ccc(C(=O)Nc2cc(Cl)ccc2-n2cncn2)c(OC)c1OC,26.7%
15,Cc1noc(/C=C/N(C)C)c1S(=O)(=O)N(C)CC(=O)NC1CCCCC1,-4.8%
16,CCC(=O)N1C[C@H](C)[C@H](OC)CN(C)C(=O)c2cc(NC(=O)c3cnccn3)ccc2OC[C@@H]1C,11.4%
17,Cc1nc2ncnn2c(C)c1CCC(=O)N1CCN(c2ccccn2)CC1,17%
18,O=C(c1ccccc1-c1ccccc1)N1CCN(c2ccccn2)CC1,4.85%
19,COc1ccc(CCNC(=O)C2CCN(C(=O)c3ccc(F)cc3)CC2)cc1OC,-1.74%
20,COc1ccc2nc(N3CCCC(C(=O)NCCCN4CCN(C)CC4)C3)sc2c1 (stereo not drawn),38.8%
21,COc1cccc(CNC(=O)C(=O)NCCC2CCCCN2S(=O)(=O)c2ccc(C)cc2)c1 (stereo not drawn),40%
22,Cc1ccc(S(=O)(=O)N2CCCC2CNC(=O)c2ccc(F)c(F)c2)cc1 (stereo not drawn),16.1%
23,Nc1cc2ccncc2c2ccccc12,-9.67%
24,Cc1cc(Sc2nnc(N)s2)c2ccccc2n1,-27.3%
25,O=c1c2cccnc2n(-c2ccccc2)n1Cc1ccc(Cl)cc1,1.82%
26,O=C(Nc1ccc(-c2cn3c(n2)SCC3)cc1)c1ccc2ccccc2n1,11.9%

row,SMILES,activation (acetylation increase)
1,CCN(CC(=O)Nc1ccccc1OC)C(=O)C1CCC1,28.4%
2,COc1ccc(C(=O)Nc2cccc(NC(=O)c3ccc(OC)c(OC)c3)n2)cc1OC,-64.7%
3,CCc1c(C(=O)NC2CCCCC2)[nH]c(C)c1C(C)=O,-18.3%
4,CCn1c(C(=O)NC2CCC(C)CC2)cc2sccc21 (stereo not drawn),12.7%
5,CN(Cc1c(F)cccc1Cl)c1nnnn1-c1ccccc1,35.9%
6,CN(Cc1c(F)cccc1Cl)C(=O)CNC(=O)c1sc2ccccc2c1Cl,-15.4%
7,CN(c1cc2c(c3c1ccn3C)C1CCC2C1)C1CCCCC1 (stereo not drawn),3.95%
8,CCN(CC)CCNc1nc(-c2ccc(OC)cc2)c(-c2ccc(OC)cc2)s1,7.51%
9,CCCCNC(=O)C1CCN(Cc2ccccn2)CC1,12%
10,CC1(Cc2cc(Cl)ccc2C(F)(F)F)C(=O)Nc2ccc(S(=O)(=O)NC3CCCCC3)cc21 (stereo not drawn),22.5%
11,N#C/C(=C(/O)c1cc2ccccc2o1)c1nc2ccccc2s1,-9.17%
12,O=S(=O)(/C(=C\c1ccc(C(F)(F)F)cc1)c1nc2ccccc2[nH]1)c1ccccc1,-97.6%
13,CC(=O)Nc1cc(OC(C)=O)c2nonc2c1OC(C)=O,-109%
14,Cc1ccccc1CSc1nnc(-c2ccco2)n1Cc1ccco1,21.1%
15,COCC(=O)Nc1ccc2c(c1)OC[C@@H](C)N(CCc1ccccc1)C[C@H](C)[C@@H](OC)CN(C)C2=O,-19.2%
16,Cc1cccc(-n2c(=O)cc(N3CCN(c4ccc(F)cc4)CC3)[nH]c2=O)c1,-9.82%
17,CC(C)c1nnc(NC(=O)CCS(=O)(=O)c2nc(-c3cccs3)cc(C(F)(F)F)n2)s1,27.3% [at 10 µM]
18,COC(=O)c1ccc(CSc2nc3c(cnn3-c3ccc(Cl)cc3)c(=O)[nH]2)o1,-0.884%
19,CC(=O)N1CCN(S(=O)(=O)c2cccc(C(=O)Nc3ccc4c(c3)OCO4)c2)CC1,-13%
20,O=C(NCc1ccc2c(c1)OCO2)C1CCN(S(=O)(=O)c2cccs2)CC1,-15.6%
21,Cc1cc(C)n(-c2nc(O)cc(=O)[nH]2)n1,-8.66%
22,C[C@H]1CN([C@@H](C)CO)C(=O)CCCn2nncc2CO[C@@H]1CN(C)C(=O)Nc1ccccc1,-6.76%
23,NS(=O)(=O)c1cccc(NC(=O)CSc2ccccn2)c1,-24.2%
24,O=C(Cc1ccc(Cl)cc1)Nc1ncccn1,-5.97%
25,CC(C)OC(=O)c1c(F)c(F)c(N2CCOCC2)c(F)c1F,0.447%
26,Cc1noc(C)c1S(=O)(=O)N(C)C[C@H]1Oc2ccc(NC(=O)Nc3ccccc3)cc2CC(=O)N([C@H](C)CO)C[C@H]1C,8.56% [at 21 µM]

row,SMILES,activation (acetylation increase)
1,O=S(=O)(c1ccc(Br)s1)N1CCN(Cc2ccc3c(c2)OCO3)CC1,-20.2%
2,CCC(CC)NC(=O)Cc1ccc(S(=O)(=O)N2CCOCC2)s1,3.69%
3,Cc1cccnc1C(NC(=O)C1CCN(Cc2cn(C)c3ccccc23)CC1)c1ccc(Cl)cc1 (stereo not drawn),19% [at 10 µM]
4,Cc1c(/C(O)=C2\C(=O)C(=O)N(CCCN(C)C)C2c2ccccc2)cnn1-c1ccccc1 (stereo not drawn),-10.2%
5,CC1CN(c2oc(-c3cccs3)nc2C#N)CC(C)O1 (stereo not drawn),4.91%
6,COc1ccc(C2=NOC(C(=O)Nc3cccnc3)C2)cc1 (stereo not drawn),28.1%
7,Cc1ccc(CNC(=O)c2ccc(CS(=O)(=O)c3ccccc3)o2)cc1,0.639%
8,O=C(c1cccc(F)c1)N1CCN(C(=O)c2cc(-c3ccc(Cl)cc3Cl)on2)CC1,-4.66%
9,C[C@H](CO)N1C[C@H](C)[C@@H](CN(C)CC2CCOCC2)Oc2ncc(Br)cc2C1=O,-20%
10,O=c1c(Cl)c(NCCCO)cnn1-c1nc2ccccc2[nH]1,34% [at 10 µM]
11,COc1ccc(C(=O)Sc2nncc3ccccc23)cc1,20.9%
12,c1ccc(CNc2ncnc3nc[nH]c23)cc1,4.97%
13,COc1ccc(Nc2ccnc3ccccc23)cc1,-21.6%
14,COc1ccc(NC(=O)CN(C)C(=O)CCNC(=O)c2ccccc2OC)cc1,40.4%
15,Brc1ccc2ncnc(NCc3ccccc3)c2c1,-9.22%
16,CC(=O)Nc1ccc(Oc2sc(C(=O)c3ccccc3)c(N)c2C#N)cc1,10.3%
17,Nc1nn(-c2ccccc2)nc1C(=O)OCc1ccccc1,-22.4%
18,N#Cc1c(-c2cccc(Br)c2)cc(-c2ccco2)[nH]c1=O,9.15%
19,COCc1ccc(CN2CCC(n3nccc3NC(=O)c3ccc4c(c3)OCO4)CC2)o1,-5.4%
20,CSCC(=O)N1CCCC(CO)(Cc2ccccc2C)C1 (stereo not drawn),10.3%
21,CO[C@H]1CN(C)C(=O)c2cc(NS(C)(=O)=O)ccc2OC[C@H](C)N(C(=O)NC(C)C)C[C@@H]1C,2.58%
22,Cc1ccc(NC(=O)C2C(c3ccccc3)C2(Cl)Cl)c(C)c1 (stereo not drawn),33.3%
23,Cc1ccc(Nc2nc(C)cc(C)c2C(N)=O)c(C)c1,33.1%
24,O=C(/C=C/c1ccc(N2CCCCC2)c([N+](=O)[O-])c1)c1ccc(O)cc1,-41.9%
25,O=c1[nH]nc(-c2ccc(NCCCO)c([N+](=O)[O-])c2)c2ccccc12,-24.9%
